Reference: publication PMC9911399, “Two distinct binding modes provide the RNA-binding protein RbFox with extraordinary sequence specificity”
Where a chain is given by its changes, count along the chain named. Over roughly 16,000 sequences, “ka relative to ugcaugu” has its median near 0.096; the highest 2% begin near 0.35. This is one part of a sample in which the highest values are shown more often than they occur.

B1: AAUCCAU (DNA:RNA)
RNA: GGGAGACCGGAAUUCAGAUUGUCCAAUCCAUUUAAAUCCCGUCGUAGCCACCA
DNA 1: CAATCTGAATTCCGGTCTCCC
DNA 2: TGGTGGCTACGACGGGATT
B2: GGAAACG (DNA:RNA)
RNA: GGGAGACCGGAAUUCAGAUUGUCCGGAAACGUUAAAUCCCGUCGUAGCCACCA
DNA 1: CAATCTGAATTCCGGTCTCCC
DNA 2: TGGTGGCTACGACGGGATT
B3: ACGCCAA (DNA:RNA)
RNA: B1 RNA with A26C, U27G, U31A
DNA 1: CAATCTGAATTCCGGTCTCCC
DNA 2: TGGTGGCTACGACGGGATT
B4: GUCAUCA (DNA:RNA)
RNA: B2 RNA with G26U, A27C, A29U, G31A
DNA 1: CAATCTGAATTCCGGTCTCCC
DNA 2: TGGTGGCTACGACGGGATT
B5: GGAAUCA (DNA:RNA)
RNA: B2 RNA with A29U, G31A
DNA 1: CAATCTGAATTCCGGTCTCCC
DNA 2: TGGTGGCTACGACGGGATT
B6: GGCGUCG (DNA:RNA)
RNA: B2 RNA with A27C, A28G, A29U
DNA 1: CAATCTGAATTCCGGTCTCCC
DNA 2: TGGTGGCTACGACGGGATT
B7: GAUUCAG (DNA:RNA)
RNA: B1 RNA with A25G, C28U, U31G
DNA 1: CAATCTGAATTCCGGTCTCCC
DNA 2: TGGTGGCTACGACGGGATT
B8: GAAUCAG (DNA:RNA)
RNA: B1 RNA with A25G, U27A, C28U, U31G
DNA 1: CAATCTGAATTCCGGTCTCCC
DNA 2: TGGTGGCTACGACGGGATT
B9: GUUAUCA (DNA:RNA)
RNA: B2 RNA with G26U, A27U, A29U, G31A
DNA 1: CAATCTGAATTCCGGTCTCCC
DNA 2: TGGTGGCTACGACGGGATT
B10: GAAUCGA (DNA:RNA)
RNA: B1 RNA with A25G, U27A, C28U, A30G, U31A
DNA 1: CAATCTGAATTCCGGTCTCCC
DNA 2: TGGTGGCTACGACGGGATT
B11: GGCGUUG (DNA:RNA)
RNA: B2 RNA with A27C, A28G, A29U, C30U
DNA 1: CAATCTGAATTCCGGTCTCCC
DNA 2: TGGTGGCTACGACGGGATT
B12: CGAUCGA (DNA:RNA)
RNA: B2 RNA with G25C, A28U, A29C, C30G, G31A
DNA 1: CAATCTGAATTCCGGTCTCCC
DNA 2: TGGTGGCTACGACGGGATT
B13: GAACCAG (DNA:RNA)
RNA: B1 RNA with A25G, U27A, U31G
DNA 1: CAATCTGAATTCCGGTCTCCC
DNA 2: TGGTGGCTACGACGGGATT
B14: GAUCGAA (DNA:RNA)
RNA: B1 RNA with A25G, C29G, U31A
DNA 1: CAATCTGAATTCCGGTCTCCC
DNA 2: TGGTGGCTACGACGGGATT
B15: CCCGGCG (DNA:RNA)
RNA: B2 RNA with G25C, G26C, A27C, A28G, A29G
DNA 1: CAATCTGAATTCCGGTCTCCC
DNA 2: TGGTGGCTACGACGGGATT

biological target: T1, RBFOX1 RRM RbFoxmut (Fox-RRM*) (Homo sapiens, UniProt Q9NWB1 109-208, R118D;E147R;N151S;E152T); assay: EMSA; HiTS-Eq, 1 nM pool, 10 min; buffer printed only for the single-RNA assays: 10 mM Tris pH 7.5, 150 mM NaCl, 3.4 mM EDTA, 0.001% NP-40, 30 C; details: tags: His6 N-terminal (pET28a); label: 5' 32P
T1 sequence: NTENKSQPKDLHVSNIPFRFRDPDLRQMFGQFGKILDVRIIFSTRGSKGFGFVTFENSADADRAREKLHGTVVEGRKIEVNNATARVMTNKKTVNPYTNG
Method in brief: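 A pool of RNA with 7 randomized nucleotides, 5′-radiolabelled and with DNA-annealed flanks, was equilibrated at 1 nM for 10 min in 50 µL with purified RbFox RRM, wild type or mutant, across increasing protein concentrations. Free RNA was separated by 8% native PAGE, excised, reverse-transcribed, barcoded by PCR and sequenced. Relative association constants were obtained from read-count changes of each RNA species versus the control reaction and normalised to the cognate motif.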

Row | Binder | binding signal
1 | B1 | 0.074 KA relative to UGCAUGU
2 | B2 | 0.0703 KA relative to UGCAUGU
3 | B3 | 0.0795 KA relative to UGCAUGU
4 | B4 | 0.129 KA relative to UGCAUGU
5 | B5 | 0.426 KA relative to UGCAUGU
6 | B6 | 0.203 KA relative to UGCAUGU
7 | B7 | 0.155 KA relative to UGCAUGU
8 | B8 | 0.389 KA relative to UGCAUGU
9 | B9 | 0.18 KA relative to UGCAUGU
10 | B10 | 0.561 KA relative to UGCAUGU
11 | B11 | 0.367 KA relative to UGCAUGU
12 | B12 | 0.0748 KA relative to UGCAUGU
13 | B13 | 0.105 KA relative to UGCAUGU
14 | B14 | 0.113 KA relative to UGCAUGU
15 | B15 | 0.098 KA relative to UGCAUGU
